# Calls of active or inactive are those of the source. Unless noted, no rule for the calls is given here.
# Key:
# [1] = resazurin metabolic signal in HepG2 cells – cell-based, resazurin fluorescence, 24 h, PK04 Diversity Set, profiling panel (AID 1172); details: HepG2 viability, higher = more signal
# [2] = budding yeast growth changes without added modifier – OD600, strain BY4716, 24 h, basal condition, primary screen (AID 1173); details: S. cerevisiae BY4716 growth, OD600, 24 h; higher = more signal, called active from +8 up or from −8 down
# [3] = viability profiling in MM1S myeloma cells – cell-based, resazurin fluorescence, basal, 24 h, PK04 Diversity Set, profiling panel (AID 1174); details: higher = more signal, called active from +8 up or from −8 down;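 also: MM1S multiple myeloma cell line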
# [4] = target: Dihydroorotate dehydrogenase (quinone), mitochondrial (Plasmodium falciparum (isolate 3D7)) (UniProt Q08210); experiment: inhibition of P. falciparum DHODH – biochemical, C-terminal His tag, absorbance 600 nm, primary screen (AID 1175); details: PfDHODH enzyme, DCIP absorbance 600 nm; higher = more signal, called active from +8 up or from −8 down;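 also: recombinant parasite enzyme with a five histidine tag at its C terminus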
# [5] = inhibition of PAO1 biofilm formation – strain PAO1, LB-PBS medium, absorbance 600 nm, primary screen (AID 1176); details: P. aeruginosa PAO1 growth/biofilm, A600, 12 h; higher = more signal
# [6] = growth modulation of vineyard yeast isolate – strain RM11-1a, OD600, basal, 24 h, primary screen (AID 1177);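 also: cultures grown under basal conditions with no added stressor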; details: S. cerevisiae RM11-1a growth, OD600, 24 h; higher = more signal, called active from +8 up or from −8 down
# [7] = growth of efflux-deficient E. coli DRC39 – strain DRC39, OD650, 24 h, E. coli filamentation inducers, primary screen (AID 1178);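 also: growth measured as culture turbidity by optical density at 650 nm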; details: E. coli DRC39 acrAB, higher = more signal, called active from +8 up or from −8 down
# [8] = growth of efflux-deficient E. coli DRC39 – strain DRC39, OD650, 48 h, E. coli filamentation inducers, primary screen (AID 1179);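 also: screen aims at cell division blockers that make cells filament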; details: E. coli DRC39 delta-acrAB growth, higher = more signal, called active from +8 up or from −8 down
# [9] = viability profiling in RPMI8226 myeloma cells – cell-based, resazurin fluorescence, basal, 24 h, PK04 Diversity Set, profiling panel (AID 1180); details: higher = more signal;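 also: RPMI8826 multiple myeloma cell line at 5000 cells per well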
# [10] = target: E3 ubiquitin-protein ligase XIAP (Homo sapiens) (UniProt P98170); experiment: small molecules binding XIAP protein – biophysical, small-molecule microarray, fluorescence 635 nm, primary screen (AID 1181); details: higher = more signal;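 also: score merges 667 nm emission and signal to noise over triplicate slides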
# [11] = test system: XIP peptide (Xip251-270) binding; experiment: XIP fragment 251-270 binding compounds – biochemical, small-molecule microarray, fluorescence 635/667 nm, 0.1 µg/mL protein, primary screen (AID 1182); details: fluorescent protein binding, 635 nm, higher = more signal, called active from +8 up or from −8 down
# XIP peptide (Xip251-270) = experiment: compounds binding XIP fragment 251-270 – biochemical, small-molecule microarray, fluorescence 635/667 nm, 0.5 µg/mL protein, primary screen (AID 1183); details: fluorescence 635 nm, higher = more signal
# [12] = blood-stage malaria parasite viability loss – strain 3D7, DAPI fluorescence, 100 nL, primary screen (AID 1184);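 also: parasites grown inside human red blood cells in medium with human serum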; details: P. falciparum 3D7 growth, 3 d, higher = more signal
# [13] = target: Homeobox protein Hox-A13 (Mus musculus) (UniProt Q62424); experiment: disruptors of Hoxa13 oligonucleotide interaction – biochemical, fluorescence polarization, labeled oligonucleotide, primary screen (AID 1185); details: Hoxa13:DNA binding, 15 min, higher = more signal, called active from +8 up or from −8 down
# [14] = blockers of DNA damage checkpoint Chk1 activation – imaging, HeLa, hydroxyurea, phospho-Chk1 antibody, percent positive cells, primary screen (AID 1186); details: hydroxyurea-induced phospho-Chk1 immunofluorescence imaging, higher = more signal
# [15] = blockers of DNA damage checkpoint Chk1 activation – imaging, HeLa, hydroxyurea, phospho-Chk1 nuclear intensity, primary screen (AID 1187); details: hydroxyurea-induced phospho-Chk1 immunofluorescence imaging, higher = more signal
# Homeobox protein Hox-A13 (Mus musculus), sequence (Q62424 whole entry, looked up): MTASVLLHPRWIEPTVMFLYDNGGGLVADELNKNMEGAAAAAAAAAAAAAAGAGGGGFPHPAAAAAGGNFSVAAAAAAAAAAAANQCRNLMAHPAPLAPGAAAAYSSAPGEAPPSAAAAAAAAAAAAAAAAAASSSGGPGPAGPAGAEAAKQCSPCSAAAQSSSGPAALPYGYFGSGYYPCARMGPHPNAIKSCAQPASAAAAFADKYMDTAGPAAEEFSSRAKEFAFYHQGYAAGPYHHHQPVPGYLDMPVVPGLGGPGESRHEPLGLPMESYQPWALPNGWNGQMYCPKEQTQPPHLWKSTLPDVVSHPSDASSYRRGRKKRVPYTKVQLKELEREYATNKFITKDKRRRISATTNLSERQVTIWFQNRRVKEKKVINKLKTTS
# E3 ubiquitin-protein ligase XIAP (Homo sapiens), sequence (P98170 whole entry, looked up, the tested form may be a part): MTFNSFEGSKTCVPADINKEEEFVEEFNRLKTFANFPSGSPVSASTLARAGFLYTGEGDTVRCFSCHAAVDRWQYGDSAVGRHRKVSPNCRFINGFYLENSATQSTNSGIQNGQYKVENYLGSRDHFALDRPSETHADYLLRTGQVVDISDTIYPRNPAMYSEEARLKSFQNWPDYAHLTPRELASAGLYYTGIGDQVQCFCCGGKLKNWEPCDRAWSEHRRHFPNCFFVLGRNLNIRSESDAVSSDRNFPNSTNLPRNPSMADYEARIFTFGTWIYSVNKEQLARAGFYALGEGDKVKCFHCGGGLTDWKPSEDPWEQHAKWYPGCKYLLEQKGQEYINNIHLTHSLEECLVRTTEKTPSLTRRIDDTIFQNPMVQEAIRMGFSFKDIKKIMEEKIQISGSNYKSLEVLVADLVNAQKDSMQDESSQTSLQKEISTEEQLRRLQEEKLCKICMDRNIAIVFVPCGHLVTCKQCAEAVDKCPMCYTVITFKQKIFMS
# Dihydroorotate dehydrogenase (quinone), mitochondrial (Plasmodium falciparum (isolate 3D7)), sequence (Q08210 whole entry, looked up): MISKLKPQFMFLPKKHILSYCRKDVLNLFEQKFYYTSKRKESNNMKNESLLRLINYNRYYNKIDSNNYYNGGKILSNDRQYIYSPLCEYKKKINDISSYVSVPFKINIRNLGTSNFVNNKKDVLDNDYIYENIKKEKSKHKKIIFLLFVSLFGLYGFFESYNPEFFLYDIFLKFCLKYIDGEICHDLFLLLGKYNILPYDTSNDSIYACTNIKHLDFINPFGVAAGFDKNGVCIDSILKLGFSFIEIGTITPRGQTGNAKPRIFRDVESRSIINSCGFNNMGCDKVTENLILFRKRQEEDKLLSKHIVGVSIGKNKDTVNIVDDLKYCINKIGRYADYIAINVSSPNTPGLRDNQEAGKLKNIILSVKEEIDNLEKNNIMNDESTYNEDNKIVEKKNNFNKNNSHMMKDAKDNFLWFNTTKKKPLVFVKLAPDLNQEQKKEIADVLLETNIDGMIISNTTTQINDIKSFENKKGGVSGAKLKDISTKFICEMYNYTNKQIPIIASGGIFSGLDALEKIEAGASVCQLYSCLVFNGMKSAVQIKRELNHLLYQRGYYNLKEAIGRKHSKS
SMILES,z-score [1],z-score [2],z-score [3],composite z-score [4],z-score [5],z-score [6],z-score [7],z-score [8],z-score [9],composite z-score [10],composite z-score [11],composite z-score (XIP peptide (Xip251-270)),z-score [12],z-score [13],z-score [14],z-score [15]
COCCCNC(=O)[C@]1(Cc2ccccc2)N=C(c2ccc(OCCCO)cc2)O[C@@H]1c1ccccc1,0.754,-0.706 (inactive),0.325 (inactive),-0.0882 (inactive),0.494 (inactive),-0.499 (inactive),0.156 (inactive),-1.11 (inactive),0.778,-0.0118,2.03 (inactive),0.825,-2.17,-4.76 (inactive),-0.117 (inactive),-0.0405 (inactive)
CCOC(=O)C1=CCC(c2cc3ccccc3[nH]2)NC1 (centres undefined),-0.309,-3.2 (inactive),-0.79 (inactive),-0.0148 (inactive),0.0083 (inactive),-0.194 (inactive),-0.303 (inactive),-0.391 (inactive),-0.613,0.0418,-0.0143 (inactive),-0.753,-0.501,-1.51 (inactive),0.437 (inactive),-0.151 (inactive)
COCCOC(=O)N1C(=O)[C@@]2(c3cc(C#CCNC(N)=O)ccc31)[C@H](c1ccc(O)cc1)N1[C@H](c3ccccc3)[C@H](c3ccccc3)OC(=O)[C@H]1[C@@H]2C(=O)N1CCCCCCC1,-0.0455,1.01 (inactive),-0.172 (inactive),0.0489 (inactive),0.553 (inactive),0.517 (inactive),0.474 (inactive),-0.188 (inactive),-0.336,-0.212,0.348 (inactive),0.561,-0.0743,-0.578 (inactive),0.149 (inactive),0.452 (inactive)
COc1ccccc1CN1C(=O)c2ccccc2[C@@H](C(=O)NCC(F)(F)F)[C@@H]1c1ccc(CO)cc1,1.06,0.403 (inactive),-1.15 (inactive),0.338 (inactive),0.512 (inactive),-0.0178 (inactive),0.796 (inactive),1.69 (inactive),0.268,-0.148,-0.51 (inactive),0.561,-1.19,-2.99 (inactive),-0.188 (inactive),0.158 (inactive)
CN1C(=O)C2C=CC(C(O)C(c3ccccc3)c3ccccc3)N(NC(=O)OC(C)(C)C)C2C1=O (centres undefined),-0.889,-4.58 (inactive),-0.861 (inactive),-1.08 (inactive),0.791 (inactive),0.225 (inactive),-0.963 (inactive),-0.577 (inactive),-0.962,0.497,3.1 (inactive),0.752,0.617,-4.08 (inactive),0.242 (inactive),-0.158 (inactive)
C#C[C@@H](CC)O[Si](C#Cc1ccc(Oc2ccccc2)cc1)(C(C)C)C(C)C,-0.543,-0.87 (inactive),-0.613 (inactive),-0.661 (inactive),0.833 (inactive),0.898 (inactive),-0.568 (inactive),-0.416 (inactive),-1.1,-0.0562,0.0878 (inactive),-0.102,-0.968,-0.279 (inactive),0.169 (inactive),-0.0725 (inactive)
COCCOC(=O)N1C(=O)[C@@]2(c3cc(C#CC4(O)CCCCCC4)ccc31)[C@H](C(=O)N1CCN(c3ncccn3)CC1)[C@H]1C(=O)O[C@H](c3ccccc3)[C@H](c3ccccc3)N1[C@@H]2c1ccc(OCCO)cc1,-0.324,1.44 (inactive),0.712 (inactive),-0.0915 (inactive),2.53 (inactive),2.98 (inactive),-0.446 (inactive),0.293 (inactive),0.928,-0.0749,-0.128 (inactive),0.835,-2.34,0.821 (inactive),0.124 (inactive),0.204 (inactive)
CC(C)(C)OC(=O)CC[C@]1(C(N)=O)COC(c2ccc(OCCCO)cc2)=N1,-0.722,0.0462 (inactive),-1.43 (inactive),0.0996 (inactive),0.134 (inactive),-0.788 (inactive),-0.34 (inactive),0.381 (inactive),-0.751,0.276,2.48 (inactive),0.223,0.0099,-1.89 (inactive),0.764 (inactive),0.572 (inactive)
COCCCNC(=O)[C@]1(CCC(=O)OC(C)(C)C)N=C(c2ccc(OCCCO)cc2)O[C@@H]1c1ccccc1N=[N+]=[N-],1.18,-0.334 (inactive),-0.637 (inactive),0.08 (inactive),0.149 (inactive),0.149 (inactive),0.615 (inactive),0.0528 (inactive),-0.128,0.121,0.448 (inactive),0.764,-1.75,-4.03 (inactive),-0.437 (inactive),-0.234 (inactive)
CCCC[C@@H](O)C1=C(C)C[C@H]2C(=O)N(Cc3ccccc3)C(=O)[C@H]2[C@H]1CO,-0.31,-3.87 (inactive),-0.327 (inactive),-2.65 (inactive),0.27 (inactive),0.161 (inactive),0.11 (inactive),0.183 (inactive),-0.287,-0.0911,-0.38 (inactive),0.576,-0.224,-3.33 (inactive),0.391 (inactive),0.984 (inactive)
CN1C(=O)[C@@]2(CCC(=O)OC(C)(C)C)N=C(c3ccc(OCCCO)cc3)O[C@H]2c2ccccc21,0.761,-1.04 (inactive),-1.82 (inactive),-0.281 (inactive),0.0279 (inactive),-0.177 (inactive),1.2 (inactive),0.767 (inactive),-1.99,0.169,0.0792 (inactive),0.576,-2.1,-4.88 (inactive),-0.414 (inactive),-0.261 (inactive)
[N-]=[N+]=NCc1ccccc1C[C@]1(C(=O)NCc2ccccc2)N=C(c2ccc(OCCCO)cc2)O[C@H]1c1ccccc1N=[N+]=[N-],-0.269,0.316 (inactive),-1.53 (inactive),0.294 (inactive),1.68 (inactive),-0.204 (inactive),0.82 (inactive),-0.0271 (inactive),-2.15,-0.22,-0.649 (inactive),0.344,-2.52,0.378 (inactive),-0.278 (inactive),-0.2 (inactive)
CCCCCN1CC=CC23O[C@@H]4C=CCOC(=O)[C@@H]4[C@H]2C(=O)N(C(CO)C(C)C)[C@@H]3C1=O (some centres undefined),0.862,1.02 (inactive),0.111 (inactive),0.204 (inactive),0.0126 (inactive),0.89 (inactive),-0.128 (inactive),-0.301 (inactive),-0.0045,0.266,0.824 (inactive),0.907,-0.303,-4.81 (inactive),-0.0211 (inactive),0.0917 (inactive)
CCOC(=O)C[C@H]1[C@H](OC(=O)c2cc3ccccc3oc2=O)[C@@H](NC(=O)c2ccc3ccccc3n2)c2cc(OCCCO)ccc2N1C(=O)c1ccccc1,-0.983,-2.08 (inactive),-0.668 (inactive),-1.97 (inactive),-0.754 (inactive),-0.0333 (inactive),-0.341 (inactive),-0.753 (inactive),-0.599,0.217,0.26 (inactive),-0.224,-2.07,-0.763 (inactive),0.22 (inactive),0.249 (inactive)
COCC(=C=CC[C@@H](O)c1ccccc1OCCO)CCO,0.721,-0.853 (inactive),0.599 (inactive),-1.59 (inactive),0.0356 (inactive),0.0502 (inactive),1.63 (inactive),1.16 (inactive),1.42,0.326,0.291 (inactive),0.0706,-0.721,-2.37 (inactive),-0.595 (inactive),-0.534 (inactive)
N#Cc1ccc(NN2C(C(O)c3cccc4ccccc34)C=CC3C(=O)N(c4ccccc4)C(=O)C32)cc1 (centres undefined),-0.707,0.185 (inactive),-0.605 (inactive),0.199 (inactive),0.487 (inactive),0.806 (inactive),-0.586 (inactive),0.434 (inactive),-0.28,0.0791,0.366 (inactive),0.684,-0.0446,1.05 (inactive),-0.145 (inactive),0.137 (inactive)
CCCCCCc1nc(CCCc2cc3c(c(CCCCCC)n2)[Si](C(C)C)(C(C)C)O[C@H]3c2ccccc2)cc2c1[Si](C(C)C)(C(C)C)O[C@H]2c1ccccc1,0.0054,1.33 (inactive),-0.582 (inactive),-0.347 (inactive),0.0793 (inactive),-0.879 (inactive),-0.631 (inactive),-0.981 (inactive),-0.465,-0.117,0.285 (inactive),-0.307,-0.607,-2.79 (inactive),-0.0972 (inactive),-0.202 (inactive)
O=C1c2ccccc2[C@@]2(Cc3ccccc3N(C3CC3)C2=O)[C@H](c2ccc(CO)cc2)N1Cc1ccccc1C(F)(F)F,-0.506,0.194 (inactive),0.187 (inactive),-9.3 (active),0.242 (inactive),-0.887 (inactive),-0.201 (inactive),-0.136 (inactive),-0.398,0.0428,-0.27 (inactive),0.926,-1.42,-2 (inactive),0.0523 (inactive),0.145 (inactive)
C=C(/C(=C/C[C@H](OC(C)=O)c1ccc(OCCO)cc1)c1cnc2ccccc2c1)C(C)C,1.93,-1.34 (inactive),-0.97 (inactive),-5.53 (inactive),-0.092 (inactive),-0.705 (inactive),0.263 (inactive),-0.511 (inactive),-0.853,0.102,-0.18 (inactive),0.605,-2.99,-4.31 (inactive),-0.319 (inactive),-0.38 (inactive)
